9 compounds from article PMC5540273 (PLoS ONE, 2017) can be followed below.

Conditions in all cases: concentration: 1 μM,replicates: in singlicate; n = 1
In assay [1] the test system is T1, MEK5.
T1 construct: gene MAP2K5

Assay [2] has as its system T2, MEK6.
T2 construct: gene MAP2K6

Assay [3] relates to MELK.
In assay [4] the test system is MERTK.
The subject of assay [5] is MET.
The subject of assay [6] is T3, MINK.
T3 construct: gene MINK1

Assay [7] concerns MKK7.
Assay [8] relates to MKNK1.
The test system of assay [9] is MKNK2.
The subject of assay [10] is T4, MLCK.
T4 construct: gene MYLK3

For assay [11], the system named is T5, MLK1.
T5 construct: gene MAP3K9

The subject of assay [12] is MLK2.
In assay [13] the test system is MLK3.
Assay [14] has as its system MRCKA.
Assay [15] relates to T6, MRCKB.
T6 construct: gene CDC42BPB

Assay [16] deals with MST1R.
Assay [17] relates to T7, MST1.
T7 construct: gene STK4

For assay [18], the system named is T8, MST2.
T8 construct: gene STK3

Assay [19] deals with T9, MST3.
T9 construct: gene STK24

Assay [20] deals with MST4.

Each structure is given as a SMILES string.
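Further: KINOMEscan kinase panel screen.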

With `Cl.Nc1n[nH]c2cc(-c3ccccn3)ccc12` [GSK2189892], the “%Inh” value is given as 45% in [1]; 0% in assay [2]; 2% in [3]; 0% in assay [4]; 0% in [5]; 0% in assay [6]. Also, the “%Inh” value in assay [7] came out at 0%; in assay [8] it was 0%; in assay [9], 32%; in assay [10], 0%; in assay [11], 0%; in [12], 0%. For the same compound, the “%Inh” value in assay [13] is 15%; in assay [14], 0%; in assay [15] it was 0%; in [16], 27%; in assay [17], 0%; in [18], 0%. Besides, the “%Inh” value in [19] and in [20] was 0% in each case.

Regarding `CN1CCN(CCNc2nc3cc(Oc4ccc(NC(=O)Nc5cc(C(F)(F)F)ccc5F)cc4)ccc3[nH]2)CC1.Cl.Cl` [GW768504], the “%Inh” value in assay [1] is listed as 2%; in [2] it was 12%; in assay [3], 0%; in assay [4], 85%; in [5], 6%; in assay [6], 0%. Further, the “%Inh” value in [7] worked out at 0%; in [8] it was 24%; in assay [9] it was 26%; in assay [10] it was 0%; in [11], 0%; in assay [12], 40%. The “%Inh” value is given as 0% in assay [13]; 0% in assay [14]; 4% in [15]; 0% in assay [16]; 16% in assay [17]; 0% in assay [18]. For the same compound, the “%Inh” value in assay [19] and in assay [20] was 0% each time.

For the compound `COc1cc2nccc(Nc3ccc(Oc4ccccc4)cc3)c2cc1OC.Cl` [GI261656], the “%Inh” value in assay [1] is reported as 99.9%; in assay [2] it was 0%; in assay [3] it was 3%; in assay [4] it was 12%; in [5] it was 0%; in assay [6] it was 0%. The “%Inh” value is recorded as 0% in assay [7]; 0% in [8]; 27% in [9]; 0% in assay [10]; 0% in assay [11]; 0% in [12]. In addition, the “%Inh” value in assay [13] came out at 15%; in [14] it was 0%; in assay [15], 0%; in assay [16], 30%; in [17], 0%; in [18] it was 0%. The “%Inh” value in [19] and in assay [20] was 0% in each case.

Take `CN(c1cccc(CNc2nc(Nc3ccc4c(c3)CC(=O)N4)ncc2C(F)(F)F)c1)S(C)(=O)=O`: the “%Inh” value in assay [1] was 0%; in [2], 0%; in [3], 84%; in assay [4], 80%; in assay [5], 93.9%; in assay [6], 76%. Besides, the “%Inh” value in assay [7] was determined as 0%; in assay [8], 0%; in assay [9], 28%; in assay [10], 1%; in [11], 93.3%; in [12] it was 82%. The “%Inh” value in assay [13] was determined as 87%; in assay [14], 0%; in [15], 0%; in [16], 15%; in assay [17], 0%; in assay [18], 10%. The “%Inh” value in [19] is 16%; in assay [20], 2%.

Take `O=C(Nc1ccccc1)c1cccc(Oc2ccc3nccn3n2)c1`: the “%Inh” value in assay [1] is on record as 9%; in assay [2] it was 0%; in assay [3], 11%; in assay [4], 0%; in assay [5], 0%; in [6] it was 6%. In addition, the “%Inh” value in assay [7] is on record as 0%; in assay [8], 7%; in assay [9] it was 6%; in assay [10], 1%; in [11], 0%; in assay [12] it was 0%. Besides, the “%Inh” value in [13] is 0%; in [14], 9%; in assay [15], 0%; in assay [16], 7%; in [17], 25%; in [18], 14%. Also, the figures for the “%Inh” value in [19] and in assay [20] were 37% and 0%, respectively.

Turning to `CN(c1ccc2c(c1)nc(NCc1ccc(F)cc1)n2C)c1ccnc(Nc2ccc(CS(C)(=O)=O)cc2)n1.Cl` [GW813244], the “%Inh” value amounted to 97.9% in assay [1]; 11% in [2]; 13% in assay [3]; 77% in assay [4]; 45% in assay [5]; 9% in [6]. Also, the “%Inh” value in assay [7] worked out at 4%; in [8], 0%; in assay [9], 0%; in [10], 0%; in assay [11], 24%; in assay [12], 44%. In addition, the “%Inh” value in assay [13] is listed as 0%; in assay [14] it was 6%; in assay [15] it was 0%; in [16], 0%; in assay [17], 16%; in assay [18] it was 0%. For the same compound, the “%Inh” value in assay [19] turned out to be 1%; in [20], 3%.

Regarding `CCn1c(-c2nonc2N)nc2cncc(CNC3CCNCC3)c21.Cl` [SB-747651], the “%Inh” value in assay [1] came out at 32%; in assay [2], 0%; in assay [3], 37%; in [4], 0%; in assay [5] it was 2%; in assay [6], 0%. Also, the “%Inh” value was 0% in assay [7]; 0% in [8]; 17% in assay [9]; 0% in assay [10]; 3% in assay [11]; 0% in assay [12]. Moreover, the “%Inh” value in assay [13] was found to be 0%; in assay [14], 7%; in assay [15] it was 4%; in assay [16], 31%; in assay [17] it was 19%; in assay [18] it was 0%. Besides, the “%Inh” value in [19] and in [20] was 0% in each case.

Consider `COc1cc2ncn(-c3cc(OCC4CCCCC4)c(C(N)=O)s3)c2cc1OC` [GSK204559], for which the “%Inh” value came out at 99.6% in assay [1]; 0% in assay [2]; 13% in [3]; 33% in assay [4]; 17% in assay [5]; 31% in assay [6]. Besides, the “%Inh” value in assay [7] is recorded as 0%; in [8], 33%; in assay [9], 10%; in [10] it was 3%; in assay [11], 12%; in [12], 33%. The “%Inh” value in [13] is given as 34%; in assay [14], 0%; in assay [15], 0%; in assay [16], 35%; in assay [17], 11%; in [18] it was 0%. Also, the “%Inh” value in [19] and in assay [20] was 0% in each case.

Regarding `O=c1[nH]cc(-c2ccc(O)cc2)c2sc(-c3ccncc3)cc12` [GSK1033723], the “%Inh” value in assay [1] worked out at 37%; in [2], 0%; in assay [3], 0%; in assay [4], 0%; in [5], 0%; in assay [6], 0%. The “%Inh” value in assay [7] was found to be 0%; in assay [8] it was 12%; in assay [9], 26%; in assay [10], 40%; in assay [11], 0%; in assay [12], 0%. Moreover, the “%Inh” value was 3% in assay [13]; 22% in assay [14]; 14% in assay [15]; 44% in [16]; 1% in assay [17]; 7% in [18]. In addition, the “%Inh” value is 6% in [19] and 0% in assay [20].
